Assay results published in PubChem BioAssay (NCATS).
“And” between values parts separate entries of the source, which are not always exact repeats. Equal entries are not always repeated. Results filed as inconclusive are left out. A call without a number means that no potency is given here. Where a structure was tested more than once in an assay, its records may differ in their call. The source made the active and inactive calls. Calls follow the shape of the dose curve; as a rule, active = well fitted curve in the direction sought with a large enough effect; inconclusive = small, poorly fitted or top-dose-only effect, or another doubt; inactive = no such curve, though single readings can be large; an effect the other way counts as inactive or inconclusive.

Assays:
[1] = test system: CRL-7250; test: Cytotoxic Profiling of Annotated Libraries Using Quantitative High-Throughput Screening (AID 1296008); settings: Five cell lines viability, CellTiter-Glo ATP luminescence, 48-72 h; max response: stronger effect = lower value; also: nearly all actives have a fitted effect of over 60% in size; also: potency is read from the fitted curve at half-maximal effect
Procedure, shortened: (§1)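 Cytotoxicity was measured as CellTiter-Glo ATP luminescence, read after 10 min at room temperature. Compound treatment of the cells lasted 48 or 72 hr at 37 degrees Celsius in a qHTS format.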

[2] = test system: HEK293; test: as above; settings: Five cell lines viability, CellTiter-Glo ATP luminescence, 48-72 h; max response: stronger effect = lower value
Procedure, shortened: as §1

[3] = test system: HaCat; test: as above; settings: Five cell lines viability, CellTiter-Glo ATP luminescence, 48-72 h; max response: stronger effect = lower value
Procedure, shortened: as §1

[4] = test system: KB-3-1; test: as above; settings: Five cell lines viability, CellTiter-Glo ATP luminescence, 48-72 h; max response: stronger effect = lower value
Procedure, shortened: as §1

[5] = test system: NIH3T3; test: as above; settings: Five cell lines viability, CellTiter-Glo ATP luminescence, 48-72 h; max response: stronger effect = lower value
Procedure, shortened: as §1

[6] = test system: MCC-13; test: qHTS assay to identify novel small-molecules to repurpose for Merkel cell carcinoma treatment (AID 1296009); settings: MCC and control cell lines, CellTiter-Glo viability, 72 h; series mostly up to 46 µM; also: nearly all actives have a fitted effect of over 60% in size; also: potency is read from the fitted curve at half-maximal effect
Procedure, shortened: (§2)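 Cell viability, measured as CellTiter-Glo luminescence, was normalized between DMSO and no-cell wells. The cells had been exposed to 8- or 11-point compound dilutions for 72 hr at 37 degree celsius.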

[7] = test system: MCC-26; test: as above; settings: MCC and control cell lines, CellTiter-Glo viability, 72 h; series mostly up to 46 µM
Procedure, shortened: as §2

[8] = test system: MKL-1; test: as above; settings: MCC and control cell lines, CellTiter-Glo viability, 72 h; series mostly up to 46 µM
Procedure, shortened: as §2

[9] = test system: MKL-2; test: as above; settings: MCC and control cell lines, CellTiter-Glo viability, 72 h; series mostly up to 46 µM
Procedure, shortened: as §2

[10] = test system: UISO; test: as above; settings: MCC and control cell lines, CellTiter-Glo viability, 72 h; series mostly up to 46 µM
Procedure, shortened: as §2

[11] = test system: WaGa; test: as above; settings: MCC and control cell lines, CellTiter-Glo viability, 72 h; series mostly up to 46 µM
Procedure, shortened: as §2

[12] = test system: TAB165; test: qHTS profiling for inhibitors of Plasmodium falciparum proliferation (AID 504749); also: nearly all actives have a fitted effect of over 60% in size; also: potency is read from the fitted curve at half-maximal effect; settings: P. falciparum in erythrocytes, SYBR Green DNA, 72 h; series mostly up to 28.7 µM
Procedure, shortened: (§3)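 SYBR Green fluorescence of parasite DNA, read after lysis and overnight dark incubation, measured growth over 72 h in erythrocyte culture at 0.3% parasitemia and 2.5% hematocrit. Data normalised to DMSO and 0.29 uM artemisinin, with plate-drift correction.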

[13] = test system: W2; test: as above; settings: P. falciparum in erythrocytes, SYBR Green DNA, 72 h; series mostly up to 28.7 µM
Procedure, shortened: as §3

[14] = test system: CRL-7250; test: qHTS assay to identify novel small-molecules to repurpose for Merkel cell carcinoma treatment (AID 1296009); settings: MCC and control cell lines, CellTiter-Glo viability, 72 h; series mostly up to 44.8 µM; also: nearly all actives have a fitted effect of over 60% in size; also: potency is read from the fitted curve at half-maximal effect
Procedure, shortened: as §2

[15] = test system: HACAT; test: as above; settings: MCC and control cell lines, CellTiter-Glo viability, 72 h; at 44.8 µM (top of the series) unless noted
Procedure, shortened: as §2

[16] = test system: HEK293T; test: as above; settings: MCC and control cell lines, CellTiter-Glo viability, 72 h; at 44.8 µM (top of the series)
Procedure, shortened: as §2

[17] = test system: C33A; test: Primary qHTS to identify gynecologic anti-cancer compounds using libraries of approved drugs and bioactive compounds (AID 1345084); settings: Gynecologic cancer cell panel viability, ATPlite luminescence, 48 h; series mostly up to 57.5 µM; also: nearly all actives have a fitted effect of over 55% in size
Procedure, shortened: (§4)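 Cells, 1,000 per well, were allowed to settle for 16 h at 37 C before compound addition. Five concentrations were tested for 48 h, and viability was read by ATPlite luminescence after 15 min at room temperature.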

[18] = test system: CAOV3; test: as above; settings: Gynecologic cancer cell panel viability, ATPlite luminescence, 48 h; series mostly up to 57.5 µM
Procedure, shortened: as §4

[19] = test system: CASKI; test: as above; settings: Gynecologic cancer cell panel viability, ATPlite luminescence, 48 h; series mostly up to 57.5 µM
Procedure, shortened: as §4

[20] = test system: NIH3T3; test: qHTS assay to identify novel small-molecules to repurpose for Merkel cell carcinoma treatment (AID 1296009); settings: MCC and control cell lines, CellTiter-Glo viability, 72 h; at 44.8 µM (top of the series) unless noted; also: nearly all actives have a fitted effect of over 60% in size; also: potency is read from the fitted curve at half-maximal effect
Procedure, shortened: as §2

In the case of COC1(CS(=O)c2ccccc2)CCN(CCc2c[nH]c3ccc(F)cc23)CC1 (configuration not stated), the max response [1] is reported as -22.3% (inactive), the max response [2] is reported as -11.2% (inactive) and the max response [3] is reported as -21.9% (inactive). For the same molecule, the max response [4] was -9.1% (inactive), the max response [5] was -8% (inactive) and the Potency [6] was “inactive”. The Potency [7] was “inactive”, the Potency [8] was “inactive” and the Potency [9] was “inactive”. For the same molecule, the Potency [10] was “inactive” and the Potency [11] was “inactive”.
With CN1CCN(C(=O)O[C@H]2c3nccnc3C(=O)N2c2ccc(Cl)cn2)CC1 the Potency [12] was “inactive”, the Potency [13] was “inactive” and the outcome [1] was “inactive”. The max response [3] was -17.1% (inactive), the outcome [3] was “inactive” and the max response [4] was 4.48% (inactive). For the same molecule, the max response [5] was -1.04% (inactive) and -0.741% (inactive), the outcome [14] was “inactive” and the outcome [15] was “inactive”. For the same molecule, the outcome [16] was “inactive”, the Potency [6] was “inactive” and the Potency [7] was “inactive”. The Potency [8] was “inactive”, the Potency [9] was “inactive” and the Potency [10] was “inactive”. For the same molecule, the Potency [11] was “inactive”, the Potency [17] was “inactive” and the Potency [18] was “inactive”. For the same molecule, the Potency [19] was “inactive”.
With C[C@]12CC[C@H]3[C@@H](CCC4=CC(=O)CC[C@@H]43)[C@@H]1CC[C@@H]2OC(=O)CCc1ccccc1 the max response [1] was -4.34% (inactive), the Potency [2] was 23.7 µM (active) and the max response [3] was 1.58% (inactive). The max response [5] was -2.8% (inactive), the Potency [6] was “inactive” and the Potency [7] was “inactive”. For the same molecule, the Potency [8] was “inactive”, the Potency [9] was “inactive” and the Potency [10] was “inactive”. The Potency [11] was “inactive”, the Potency [17] was “inactive” and the Potency [18] was “inactive”. The Potency [19] was “inactive”.
CC[N+]1(C)CCCC(OC(=O)C(O)(c2ccccc2)c2ccccc2)C1 (configuration not stated) was tested, and the Potency [12] was “inactive”, the Potency [13] was “inactive” and the max response [1] was 2.5% (inactive). For the same molecule, the max response [2] was -9.88% (inactive), the max response [3] was 1.89% (inactive) and the max response [4] was 3.82% (inactive). For the same molecule, the outcome [5] was “inactive”, the Potency [6] was “inactive” and the Potency [7] was “inactive”. For the same molecule, the Potency [8] was “inactive”, the Potency [9] was “inactive” and the outcome [20] was “inactive”. The Potency [10] was “inactive”, the Potency [11] was “inactive” and the Potency [17] was “inactive”. For the same molecule, the Potency [18] was “inactive” and the Potency [19] was “inactive”.
With N#CC(C#N)=Cc1ccc(O)c(O)c1 the Potency [12] was “inactive”, the max response [1] was -16.4% (inactive) and the outcome [3] was “inactive”. For the same molecule, the max response [4] was 1.48% (inactive), the max response [5] was -19.5% (inactive) and the outcome [15] was “inactive”. For the same molecule, the Potency [6] was “inactive”, the Potency [7] was “inactive” and the Potency [8] was 7.5 µM (active). The Potency [11] was 13.3 µM (active), the Potency [17] was “inactive” and the Potency [18] was “inactive”. For the same molecule, the Potency [19] was “inactive”.
Cc1ccc(S(=O)(=O)N[C@@H](CCCCN)C(=O)CCl)cc1 was tested, and the max response [1] was 3.77% (inactive), the outcome [3] was “inactive” and the max response [4] was 32.5% (inactive). For the same molecule, the outcome [5] was “inactive”, the outcome [15] was “inactive” and the Potency [6] was “inactive”. For the same molecule, the Potency [7] was “inactive”, the Potency [8] was “inactive” and the Potency [9] was “inactive”. The outcome [20] was “inactive”, the Potency [10] was “inactive” and the Potency [11] was “inactive”. The Potency [17] was “inactive”, the Potency [18] was “inactive” and the Potency [19] was “inactive”.
CC1=C2C[C@@H]3[C@@H](CC=C4C[C@@H](O)CC[C@@]43C)[C@@H]2CC[C@]12O[C@H]1C[C@H](C)CN[C@H]1[C@H]2C was tested, and the max response [1] was 4.78% (inactive), the outcome [3] was “inactive” and the max response [4] was 6.86% (inactive). The max response [5] was 0.588% (inactive), the outcome [15] was “inactive” and the Potency [6] was “inactive”. The Potency [7] was “inactive”, the Potency [8] was “inactive” and the Potency [9] was “inactive”. For the same molecule, the Potency [10] was “inactive” and the Potency [11] was “inactive”.
For Clc1cccc(N2CCNCC2)c1, the Potency [12] was “inactive”, the Potency [13] was 7.57 µM (active) and the max response [1] was 1.11% (inactive). The outcome [3] was “inactive”, the max response [4] was 5.71% (inactive) and the outcome [5] was “inactive”. For the same molecule, the outcome [15] was “inactive”, the Potency [6] was “inactive” and the Potency [7] was “inactive”. The Potency [8] was “inactive”, the Potency [9] was “inactive” and the outcome [20] was “inactive”. For the same molecule, the Potency [10] was “inactive”, the Potency [11] was “inactive” and the Potency [17] was “inactive”. For the same molecule, the Potency [18] was “inactive” and the Potency [19] was “inactive”.
For NCCc1cc(O)c(O)cc1O, the Potency [12] was “inactive”, the Potency [13] was “inactive” and the max response [1] was 3.51% (inactive). For the same molecule, the outcome [3] was “inactive”, the max response [4] was 9.04% (inactive) and the outcome [5] was “inactive”. The outcome [15] was “inactive”, the outcome [16] was “inactive” and the Potency [6] was “inactive”. For the same molecule, the Potency [8] was “inactive”, the Potency [9] was “inactive” and the outcome [20] was “inactive”. For the same molecule, the Potency [10] was “inactive”, the Potency [11] was “inactive” and the Potency [17] was “inactive”. The Potency [18] was “inactive” and the Potency [19] was “inactive”.
N[C@@H](Cc1ccc(N(CCCl)CCCl)cc1)C(=O)O was tested, and the Potency [12] was 11.2 µM (active), the Potency [13] was 6.75 µM (active) and the max response [1] was -7.43% (inactive). For the same molecule, the Potency [2] was 20.9 µM (active), the max response [3] was -1% (inactive) and the max response [4] was -3.99% (inactive) and -10.4% (inactive). The Potency [8] was 2.66 µM (active) and 2.96 µM (active), the Potency [9] was 1.33 µM (active) and 469 nM (active) and the Potency [10] was 13.3 µM (active) and 13.2 µM (active). For the same molecule, the Potency [11] was 4.22 µM (active) and 5.26 µM (active) and the Potency [17] was “inactive”.
With CC[N+](CC)(CC)CC the Potency [12] was “inactive”, the Potency [13] was “inactive” and the outcome [1] was “inactive”. The max response [3] was -5.59% (inactive), the max response [4] was -7.23% (inactive) and the outcome [5] was “inactive”. The outcome [14] was “inactive”, the Potency [6] was “inactive” and the Potency [7] was “inactive”. For the same molecule, the Potency [8] was “inactive”, the Potency [9] was “inactive” and the outcome [20] was “inactive”. For the same molecule, the Potency [10] was “inactive”, the Potency [11] was “inactive” and the Potency [17] was “inactive”. For the same molecule, the Potency [18] was “inactive” and the Potency [19] was “inactive”.
For Oc1cccc2cccnc12, the Potency [12] was “inactive”, the Potency [13] was “inactive” and the max response [1] was 3.76% (inactive). For the same molecule, the max response [3] was 4.28% (inactive), the max response [4] was 22% (inactive) and 11.8% (inactive) and -4.11% (inactive) and the Potency [5] was 19.3 µM (active). The max response [5] was 4.09% (inactive), the Potency [6] was “inactive” and the Potency [7] was 21.7 µM (active) and inactive. The Potency [8] was 12.2 µM (active) and inactive, the Potency [9] was 4.86 µM (active) and inactive and the Potency [10] was 10.9 µM (active) and inactive. The Potency [11] was 38.6 µM (active) and inactive, the Potency [17] was “inactive” and the Potency [18] was “inactive”. The Potency [19] was “inactive”.
